Source: PubChem BioAssay AID1159580 (chemical genetic matrix, 2015)
About 2,000 (36%) of roughly 5,500 compounds were called active. About 18% were inconclusive and are not listed. No stated cut-off is given here; in the data, active means normalized growth mostly below about 0.91 (no sharp cut-off); inconclusive means no clear call, values can overlap the other calls; inactive means mostly above about 0.92. Some of the results follow.

Assay: chemical genetic growth profiling, strain panel (AID 1159580);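 further: tested at 20 µM; growth read once vehicle control cultures reached saturation at 30 °C; 1 = growth at the plate median or of vehicle wells; lower values mean less growth of the strain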
Settings: growth OD
[1] = S. cerevisiae deletion strains, locus YDL101C, strain DUN1, active compounds read low
[2] = S. cerevisiae deletion strains, locus YHR030C, strain SLT2, active compounds read low

Measured: normalized growth

C/C(=N/NC(=S)Nc1ccc(C(C)C)cc1)c1ccco1
active: S. cerevisiae deletion strains, locus YAL013W, strain DEP1, active compounds read low 0.906 | S. cerevisiae deletion strains, locus YBR229C, strain ROT2, active compounds read low 0.859 | S. cerevisiae deletion strains, locus YCL061C, strain MRC1, active compounds read low 0.909 | S. cerevisiae deletion strains, locus YDL134C, strain PPH21, active compounds read low 0.629 | S. cerevisiae deletion strains, locus YEL061C, strain CIN8, active compounds read low 0.433 | S. cerevisiae deletion strains, locus YGR078C, strain PAC10, active compounds read low 0.864 | [2] 0.242 | S. cerevisiae deletion strains, locus YHR087W, strain rtc3, active compounds read low 0.817 | S. cerevisiae deletion strains, locus YJL187C, strain SWE1, active compounds read low 0.866 | S. cerevisiae deletion strains, locus YJR075W, strain HOC1, active compounds read low 0.879 | S. cerevisiae deletion strains, locus YKL190W, strain CNB1, active compounds read low 0.583 | S. cerevisiae deletion strains, locus YLR039C, strain RIC1, active compounds read low 0.487 | S. cerevisiae deletion strains, locus YLR085C, strain ARP6, active compounds read low 0.158 | S. cerevisiae deletion strains, locus YLR262C, strain YPT6, active compounds read low 0.617 | S. cerevisiae deletion strains, locus YML094W, strain GIM5, active compounds read low 0.687 | S. cerevisiae deletion strains, locus YMR219W, strain ESC1, active compounds read low 0.93 | S. cerevisiae deletion strains, locus YMR263W, strain SAP30, active compounds read low 0.892 | S. cerevisiae deletion strains, locus YMR307W, strain GAS1, active compounds read low 0.376 | S. cerevisiae deletion strains, locus YNL153C, strain GIM3, active compounds read low 0.875 | S. cerevisiae deletion strains, locus YNL298W, strain CLA4 (second series), active compounds read low 0.437 | S. cerevisiae deletion strains, locus YNR030W, strain Alg12, active compounds read low 0.609 | S. cerevisiae deletion strains, locus YOL006C, strain TOP1, active compounds read low 0.17 | S. cerevisiae deletion strains, locus YPL241C, strain CIN2, active compounds read low 0.516 | S. cerevisiae deletion strains, locus YPR135W, strain CTF4, active compounds read low 0.398 | S. cerevisiae strains, strain wild type, active compounds read low 0.741
inactive: [1] 0.905 | S. cerevisiae deletion strains, locus YDR150W, strain NUM1, active compounds read low 0.805 | S. cerevisiae deletion strains, locus YJR043C, strain POL32, active compounds read low 0.937 | S. cerevisiae deletion strains, locus YLR058C, strain SHM2 (second series), active compounds read low 0.967 | S. cerevisiae deletion strains, locus YNL322C, strain KRE1, active compounds read low 0.991 | S. cerevisiae deletion strains, locus YPL055C, strain LGE1, active compounds read low 0.847

O/N=C(/c1ccc(Cl)cc1)c1cc2ccccc2o1
inactive: S. cerevisiae deletion strains, locus YAR019C, strain CDC15, active compounds read low 0.936 | S. cerevisiae deletion strains, locus YBL105C, strain PKC1, active compounds read low 0.946 | S. cerevisiae deletion strains, locus YBR135W, strain CKS1, active compounds read low 0.939 | S. cerevisiae deletion strains, locus YBR136W, strain MEC1, active compounds read low 0.945 | S. cerevisiae deletion strains, locus YBR160W, strain CDC28, active compounds read low 0.957 | S. cerevisiae deletion strains, locus YDL017W, strain CDC7, active compounds read low 0.946 | S. cerevisiae deletion strains, locus YDL028C, strain MPS1, active compounds read low 0.948 | [1] 0.964 | S. cerevisiae deletion strains, locus YDL108W, strain KIN28, active compounds read low 0.943 | S. cerevisiae deletion strains, locus YDL132W, strain cdc53, active compounds read low 0.962 | S. cerevisiae deletion strains, locus YDL214C, strain PRR2, active compounds read low 0.887 | S. cerevisiae deletion strains, locus YDR052C, strain DBF4, active compounds read low 0.93 | S. cerevisiae deletion strains, locus YDR054C, strain cdc34, active compounds read low 0.947 | S. cerevisiae deletion strains, locus YDR226W, strain ADK1, active compounds read low 0.916 | S. cerevisiae deletion strains, locus YDR477W, strain SNF1, active compounds read low 0.847 | S. cerevisiae deletion strains, locus YER123W, strain YCK3, active compounds read low 0.883 | S. cerevisiae deletion strains, locus YER133W, strain GLC7, active compounds read low 0.813 | S. cerevisiae deletion strains, locus YFL009W, strain cdc4, active compounds read low 0.963 | S. cerevisiae deletion strains, locus YFL029C, strain CAK1, active compounds read low 0.94 | S. cerevisiae deletion strains, locus YFR003C, strain YPI1, active compounds read low 0.943 | S. cerevisiae deletion strains, locus YFR019W, strain FAB1, active compounds read low 0.904 | S. cerevisiae deletion strains, locus YFR028C, strain CDC14, active compounds read low 0.956 | S. cerevisiae deletion strains, locus YGR040W, strain KSS1, active compounds read low 0.852 | S. cerevisiae deletion strains, locus YGR052W, strain FMP48, active compounds read low 0.789 | S. cerevisiae deletion strains, locus YGR092W, strain DBF2, active compounds read low 0.748 | S. cerevisiae deletion strains, locus YHR079C, strain IRE1, active compounds read low 0.851 | S. cerevisiae deletion strains, locus YHR082C, strain KSP1, active compounds read low 0.877 | S. cerevisiae deletion strains, locus YHR205W, strain SCH9, active compounds read low 0.675 | S. cerevisiae deletion strains, locus YIL147C, strain SLN1, active compounds read low 0.943 | S. cerevisiae deletion strains, locus YJL128C, strain PBS2, active compounds read low 0.893 | S. cerevisiae deletion strains, locus YJL157C, strain FAR1, active compounds read low 0.872 | S. cerevisiae deletion strains, locus YJR016C, strain ILV3, active compounds read low 0.941 | S. cerevisiae deletion strains, locus YJR066W, strain TOR1 (second series), active compounds read low 0.848 | S. cerevisiae deletion strains, locus YJR066W, strain TOR1, active compounds read low 0.797 | S. cerevisiae deletion strains, locus YKL048C, strain ELM1, active compounds read low 0.923 | S. cerevisiae deletion strains, locus YKL067W, strain YNK1, active compounds read low 0.893 | S. cerevisiae deletion strains, locus YKL101W, strain HSL1, active compounds read low 0.916 | S. cerevisiae deletion strains, locus YKL193C, strain SDS22, active compounds read low 0.93 | S. cerevisiae deletion strains, locus YLR113W, strain HOG1, active compounds read low 0.915 | S. cerevisiae deletion strains, locus YLR133W, strain CKI1, active compounds read low 0.863 | S. cerevisiae deletion strains, locus YML070W, strain DAK1, active compounds read low 0.868 | S. cerevisiae deletion strains, locus YMR001C, strain CDC5, active compounds read low 0.936 | S. cerevisiae deletion strains, locus YMR205C, strain PFK2 (second series), active compounds read low 0.862 | S. cerevisiae deletion strains, locus YMR277W, strain FCP1, active compounds read low 0.933 | S. cerevisiae deletion strains, locus YNL006W, strain LST8, active compounds read low 0.945 | S. cerevisiae deletion strains, locus YNL020C, strain ARK1, active compounds read low 0.82 | S. cerevisiae deletion strains, locus YNL161W, strain CBK1, active compounds read low 0.942 | S. cerevisiae deletion strains, locus YNL183C, strain NPR1, active compounds read low 0.784 | S. cerevisiae deletion strains, locus YNL207W, strain RIO2, active compounds read low 0.935 | S. cerevisiae deletion strains, locus YNL222W, strain SSU72, active compounds read low 0.947 | S. cerevisiae deletion strains, locus YNL307C, strain MCK1 (second series), active compounds read low 0.902 | S. cerevisiae deletion strains, locus YOL078W, strain AVO1, active compounds read low 0.937 | S. cerevisiae deletion strains, locus YOL136C, strain PFK27, active compounds read low 0.865 | S. cerevisiae deletion strains, locus YOR061W, strain CKA2, active compounds read low 0.87 | S. cerevisiae deletion strains, locus YOR119C, strain RIO1, active compounds read low 0.848 | S. cerevisiae deletion strains, locus YOR231W, strain MKK1, active compounds read low 0.964 | S. cerevisiae deletion strains, locus YOR329C, strain SCD5, active compounds read low 0.946 | S. cerevisiae deletion strains, locus YPL031C, strain PHO85, active compounds read low 0.84 | S. cerevisiae deletion strains, locus YPL153C, strain RAD53, active compounds read low 0.841 | S. cerevisiae deletion strains, locus YPL204W, strain HRR25, active compounds read low 0.807 | S. cerevisiae deletion strains, locus YPL209C, strain IPL1, active compounds read low 0.941 | S. cerevisiae deletion strains, locus YPL256C, strain CLN2, active compounds read low 0.917 | S. cerevisiae deletion strains, locus YPR025C, strain CCL1, active compounds read low 0.948 | S. cerevisiae deletion strains, locus YPR106W, strain ISR1, active compounds read low 0.946 | S. cerevisiae deletion strains, locus YPR111W, strain DBF20, active compounds read low 0.951 | S. cerevisiae deletion strains, strain NNK1, active compounds read low 0.946 | S. cerevisiae deletion strains, strain TSCII, active compounds read low 0.939
active: [2] 0.526 | S. cerevisiae deletion strains, locus YJL095W, strain BCK1, active compounds read low 0.403 | S. cerevisiae deletion strains, locus YKL203C, strain TOR2, active compounds read low 0.622 | S. cerevisiae deletion strains, locus YLR403W, strain SFP1, active compounds read low 0.614
